# Compounds with a hit are over-represented: about 19% of the library has one in this group of screens.
# HT1080-NT tox – qHTS for induction of synthetic lethality in tumor cells producing 2HG: qHTS for the HT-1080-NT fibrosarcoma cell line. AID 686970, 2013. HT-1080-NT fibrosarcoma viability, CellTiter-Glo ATP luminescence, 48 h. Potency, µM (doses to about 46.1 µM), without a hit: top-dose activity, negative = less viability, actives largely listed as cytotoxic. 1.6% of 360,000 active;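 also: NT is the 2HG producing partner of a matched IDH1 knockdown line; potency is read from the fitted curve at half-maximal effect; 0% = DMSO-treated cells and -100% = media-only wells without cells; nearly all actives have a fitted effect of over 55% in size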
#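 Viability by CellTiter-Glo luminescence after 48 h compound exposure at 37C of HT-1080-NT cells (750/well, RPMI, 5% FBS). % activity scaled between DMSO wells and medium-only wells, then curve-fitted and categorized by curve class.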
# IL1B secr inh – qHTS for Inhibitors of Inflammasome Signaling: IL-1-beta AlphaLISA Primary Screen; THP-1 LPS/ATP IL-1B secretion, AlphaLISA, 16 h; hits give low values; activity change, % at 57.5 µM; 4.7% of 360,000 active; in the data active = activity change below about -50%; inconclusive = mostly about -30% to -49%
#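 Secreted IL-1B measured by AlphaLISA bead assay after 16 h compound exposure of THP-1 cells; compounds (final up to 57.5 uM) added 1 h before LPS (250 ng/mL) and ATP (1.25 mM) stimulation; lower signal means less secretion.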
# uPA generation – qHTS for Inhibitors of Cell Surface uPA Generation. AID 540303, 2011. cell surface uPA generation assay, qHTS. Potency, µM (doses to about 38.3 µM), for the others: at the highest dose activity change, negative = inhibition, hits mostly inhibitors. 0.31% of 330,000 active; active = well fitted inhibition curve with a large enough effect; inconclusive = small, poorly fitted or top-dose-only effect; inactive = no such curve, though single readings can be large or run the other way; tested in mouse RAW 264.7 cells; also: potency is read from the fitted curve at half-maximal effect; nearly all actives have a fitted effect of over 55% in size
# DT40 TDP1 no CPT – qHTS for Inhibitors of human tyrosyl-DNA phosphodiesterase 1 (TDP1): qHTS in cells in absence of CPT | DT40 Tdp1-/- hTDP1 cells, no CPT, ATP luminescence, 48 h | Potency, µM (doses to about 46.2 µM), without a hit: at the highest dose activity change, negative = growth inhibition, actives largely listed as inhibitors | 15% of 420,000 active | AID 686978, 2013; also: potency is read from the fitted curve at half-maximal effect; nearly all actives have a fitted effect of over 55% in size
#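 Chicken DT40 Tdp1-/- cells stably complemented with human TDP1 were seeded at 400 cells/well with DMSO in place of 20 nM camptothecin. After compound pinning, cells grew at least 48 hr at 37 °C; viability read by CellTiter-Glo luminescence.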
# HT1080 IDH1KD tx – qHTS for induction of synthetic lethality in tumor cells producing 2HG: qHTS for the HT-1080-IDH1KD cell line. HT-1080 IDH1 knockdown viability, ATP luminescence, 48 h. Potency, µM (highest dose often 46.1 µM), inactives show at the top dose activity, negative = toxicity, hits mostly cytotoxic. 2% of 360,000 active. AID 686971, 2013;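 also: potency is read from the fitted curve at half-maximal effect; 0% = DMSO wells and -100% = cell-free medium wells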
#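 Assay cells: HT-1080 with IDH1 knockdown, 750 per well, RPMI/5% FBS. Exposure: 48 h at 37 °C following 2 h pre-incubation. Read: CellTiter-Glo luminescence; fitted concentration-response, curve class assigned.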
# DT40 TDP1 CPT – qHTS for Inhibitors of human tyrosyl-DNA phosphodiesterase 1 (TDP1): qHTS in cells in presence of CPT. chicken DT40 Tdp1-/-;hTDP1 cells + 20 nM CPT, ATP luminescence, 48 h. Potency, µM (highest dose often 46.2 µM), without a hit: at the highest dose activity change, negative = growth inhibition, hits mostly inhibitors. AID 686979, 2013. 12% of 420,000 active; also: potency is read from the fitted curve at half-maximal effect; nearly all actives have a fitted effect of over 55% in size
#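 Chicken DT40 Tdp1-/- cells stably complemented with human TDP1 were seeded at 400 cells/well in medium containing 20 nM camptothecin, exposed to pin-transferred compounds, and grown at 37 °C for at least 48 hr. Viability was read as ATP luminescence.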
# * hit, by the source's call; ? = inconclusive; nt = not tested or not shown; [ ] = dose if it differs, or a comment. Unless noted, calls follow the shape of the dose curve; as a rule, active = well fitted curve in the direction sought with a large enough effect; inconclusive = small, poorly fitted or top-dose-only effect, or another doubt; inactive = no such curve, though single readings can be large; an effect the other way counts as inactive or inconclusive. Unless noted, % is scaled to controls: 0 for no effect and ±100 for the full control effect.
SMILES,HT1080-NT tox,IL1B secr inh,uPA generation,DT40 TDP1 no CPT,HT1080 IDH1KD tx,DT40 TDP1 CPT
Cc1ccc(S(=O)(=O)c2c(C)nn(C(C)(C)C)c2OC(=O)CC(C)C)cc1,?,18.8,3.4%,?,?,-21.0%
C=CCN1C(=O)C2(NNc3ccccc3O2)c2ccccc21 (centres undefined),?,8.0,-7.7%,8.2µM*,?,6.51µM*
CC(C)c1cc(-c2cc(C(=O)Nc3ccccc3)on2)nc(NC2CCCC2)n1,10.5%,-18.8,-7.3%,?,-1.4%,25.9µM*
CN(C)CCN(C(=O)c1ccc2ccccc2c1)c1nc2c(F)cccc2s1,-0.4%,-20.9,0.0%,5.2%,6.1%,-25.8%
CC1CC(C)CN(C(=O)Nc2ccccc2F)C1 (centres undefined),0.0%,-9.2,-6.6%,-1.9%,5.6%,4.4%
N#CCCNc1c(Cl)cc(Cl)cc1C(=O)O,8.0%,7.2,7.1%,-3.5%,8.1%,-4.3%
Cc1cc(C)cc(NC(=O)CSc2nnc(-c3ccccc3C)o2)c1,7.0%,-6.7,nt,9.9%,?,2.3%
COc1ccc2c(c1)c1c(c(=O)n(-c3cccc(C)c3)c(=O)n1CC(=O)NCCC1=CCCCC1)n2C,nt,nt,nt,-27.0%,nt,-11.7%
O=C1C(O)=CC(=C(c2ccccc2)c2ccccc2)c2ccccc21,-7.0%,-91.8*,-9.9%,?,?,?
Cc1cccc(C(=O)NCc2nc(-c3cccc(NC(=O)C4CCCN(C)C4)c3)oc2C)n1 (centres undefined),nt,nt,nt,?,nt,8.5%[9.04 µM]
CCCCc1ccc(Nc2ncnc3nc[nH]c23)cc1,8.8%,14.1,?,-25.8%,1.6%,-23.2%
COc1ccc(NC(=O)CN(c2cccc(C)c2C)S(=O)(=O)c2ccccc2)cc1OC,nt,nt,nt,?,nt,23.1µM*
Cc1ccc(C)c2sc(N3CCN(C(=O)c4ccco4)CC3)nc12,nt,nt,nt,18.4µM*,nt,?
Cc1ccc(C)c(N2CCN(C(c3ccccc3)c3nnnn3C(C)(C)C)CC2)c1 (centres undefined),-27.4%,-5.2,nt,18.4µM*,-6.5%,-80.1%
O=C(N/N=C/c1ccc(Br)cc1)c1ccc(NC(=O)c2ccccc2)cc1,5.9%,0.0,16.4%,6.3%,24.0%,3.9%
O=C(CCc1nc(-c2ccccc2Cl)no1)Nc1cccnc1,0.4%,28.0,3.9%,?,-2.7%,20.6µM*
O=C(/C=C/c1ccc([N+](=O)[O-])cc1)N1CCN(S(=O)(=O)c2cccs2)CC1,21.4%,-8.4,-5.6%,2.7%,-5.8%,-11.3%
COc1ccc(C(=O)Cn2c(C)nc([N+](=O)[O-])c2Br)cc1,?,nt,-14.0%,23.1µM*,?,7.31µM*
CC(C)N(C(=O)[C@H]1C[C@H](CC(=O)NCCC2=CCCCC2)C(=O)N2CCc3c([nH]c4ccc(Cl)cc34)[C@]12C)C(C)C,-6.0%,-22.1,3.9%,25.9µM*,-3.2%,29.1µM*
COc1ccccc1-c1cncnc1-n1ccnc1,nt,nt,nt,-27.1%,nt,-5.6%
Cc1ccccc1OCCSCc1nc2ccccc2[nH]1,-16.6%,6.8,3.1%,?,-21.3%,16.4µM*
Cc1[nH]c2ccc(C(=O)NC3CCC(C)CC3)cc2c1C (centres undefined),0.4%,-14.0,3.1%,11.6µM*,-1.9%,?
COc1ccc(C(=O)CSc2nnc(Cn3cnc4ccccc43)o2)cc1,-20.2%,?,-0.4%,16.4µM*,-7.0%,8.2µM*
Nc1ccccc1S(=O)(=O)C(F)F,1.6%,30.9,-6.8%,-1.3%,1.7%,2.2%
N#CCSc1nnc(SCC#N)s1,-19.3%,-71.3*,-1.3%,5.1%,-18.4%,-2.9%
